PubChem BioAssay AID1159580 (chemical genetic matrix, 2015)
Several values for one entry are separate records, joined by “and”; a condition that tells them apart may be missing. Identical values can stand only once. In all, about 5,500 compounds went through this assay and about 2,000 (36%) were called active. Roughly 18% stayed inconclusive and do not appear here. Rule as the data show it: active = normalized growth mostly below about 0.91 (no sharp cut-off); inconclusive = no clear call, values can overlap the other calls; inactive = mostly above about 0.92. The list shows a part of the results.

Test: chemical genetic growth profiling, strain panel (AID 1159580);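 also: tested at 20 µM; growth read once vehicle control cultures reached saturation at 30 °C; 1 = growth at the plate median or of vehicle wells; lower values mean less growth of the strain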
Conditions: S. cerevisiae deletion strains, growth OD

Measured: normalized growth

CC(=O)N[C@@H](CCC(=O)O)C(=O)O
inactive: locus YAL021C, strain ccr4, stronger effect = lower value 1.03 | locus YAL026C, strain drs2, stronger effect = lower value 1.03 | locus YAL030W, strain snc1, stronger effect = lower value 1.01 | locus YBL061C, strain skt5, stronger effect = lower value 1.03 | locus YBR009C, strain hhf1, stronger effect = lower value 0.994 | locus YBR021W, strain FUR4, stronger effect = lower value 1.01 | locus YBR023C, strain chs3, stronger effect = lower value 1.03 | locus YBR171W, strain sec66, stronger effect = lower value 1.03 | locus YBR229C, strain ROT2, stronger effect = lower value 1 | locus YBR231C, strain swc5, stronger effect = lower value 1.02 | locus YBR279W, strain paf1, stronger effect = lower value 1.02 | locus YCL011C, strain gbp2, stronger effect = lower value 1.02 | locus YCL016C, strain dcc1, stronger effect = lower value 1.03 | locus YCL029C, strain bik1, stronger effect = lower value 1.02 | locus YCL069W, strain vba3, stronger effect = lower value 1.02 | locus YCR088W, strain abp1, stronger effect = lower value 1.02 | locus YDL005C, strain med2, stronger effect = lower value 1.02 | locus YDL035C, strain GPR1, stronger effect = lower value 1.01 | locus YDL040C, strain nat1, stronger effect = lower value 1.01 | locus YDL074C, strain BRE1, stronger effect = lower value 1.02 | locus YDL101C, strain DUN1, stronger effect = lower value 1.01 | locus YDL134C, strain PPH21, stronger effect = lower value 1.01 | locus YDL185W, strain tfp1, stronger effect = lower value 1 | locus YDL192W, strain arf1, stronger effect = lower value 1.01 | locus YDR001C, strain nth1, stronger effect = lower value 1.02 | locus YDR069C, strain doa4, stronger effect = lower value 1.03 | locus YDR101C, strain arx1, stronger effect = lower value 1.02 | locus YDR137W, strain rgp1, stronger effect = lower value 1.04 | locus YDR150W, strain NUM1, stronger effect = lower value 0.99 | locus YDR159W, strain sac3, stronger effect = lower value 1.01 | locus YDR162C, strain NBP2, stronger effect = lower value 1.01 | locus YDR195W, strain ref2 1.02 | locus YDR297W, strain sur2, stronger effect = lower value 1.02 | locus YDR318W, strain mcm21, stronger effect = lower value 1.03 | locus YDR334W, strain swr1, stronger effect = lower value 1.02 | locus YDR335W, strain msn5, stronger effect = lower value 1.02 | locus YDR388W, stronger effect = lower value 1.01 | locus YDR392W, strain spt3, stronger effect = lower value 1.05 | locus YDR502C, strain sam2, stronger effect = lower value 1.01 | locus YEL003W, strain gim4, stronger effect = lower value 1.01 | locus YEL037C, strain rad23, stronger effect = lower value 1.02 | locus YEL061C, strain CIN8 (second series), stronger effect = lower value 1.02 | locus YEL061C, strain CIN8, stronger effect = lower value 1.01 | locus YER015W, strain faa2, stronger effect = lower value 1.02 | locus YER016W, strain bim1, stronger effect = lower value 1.03 | locus YER110C, stronger effect = lower value 1.01 | locus YER111C, strain swi4, stronger effect = lower value 1.02 | locus YER155C, strain BEM2 (second series), stronger effect = lower value 1.01 | locus YER155C, strain BEM2, stronger effect = lower value 1.01 | locus YER167W, strain BCK2, stronger effect = lower value 1.01 | locus YFR010W, strain ubp6, stronger effect = lower value 1.01 | locus YGL078C, strain dbp3, stronger effect = lower value 0.996 | locus YGL086W, strain mad1, stronger effect = lower value 0.986 | locus YGL167C, strain pmr1, stronger effect = lower value 1.02 | locus YGL173C, strain kem1, stronger effect = lower value 1.01 | locus YGL227W, strain vid30, stronger effect = lower value 1.02 | locus YGL240W, strain doc1, stronger effect = lower value 1.01 | locus YGL248W, strain PDE1, stronger effect = lower value 1 | locus YGL253W, strain hxk2, stronger effect = lower value 1.04 | locus YGR078C, strain PAC10, stronger effect = lower value 0.999 | locus YGR135W, strain pre9, stronger effect = lower value 1.01 | locus YGR252W, strain gcn5, stronger effect = lower value 0.974 | locus YHR013C, strain ard1, stronger effect = lower value 1.06 | locus YHR027C, strain rpn1, stronger effect = lower value 1.02 | locus YHR030C, strain SLT2, stronger effect = lower value 1 and 0.981 | locus YHR079C, strain IRE1 (second series), stronger effect = lower value 1.02 | locus YHR079C, strain IRE1, stronger effect = lower value 0.981 | locus YHR094C, strain hxt1, stronger effect = lower value 1.01 | locus YHR129C, strain ARP1, stronger effect = lower value 1 | locus YHR142W, strain chs7, stronger effect = lower value 1.05 | locus YHR200W, strain rpn10, stronger effect = lower value 1 | locus YIL066C, strain RNR3, stronger effect = lower value 1.01 | locus YIL073C, strain SPO22, stronger effect = lower value 1.06 | locus YIL125W, strain kgd1, stronger effect = lower value 1 | locus YIR030C, strain dcg1, stronger effect = lower value 1.01 | locus YJL092W, strain hpr5, stronger effect = lower value 1.02 | locus YJL095W, strain BCK1 (second series), stronger effect = lower value 1.03 | locus YJL095W, strain BCK1, stronger effect = lower value 1.01 and 0.983 | locus YJL115W, strain asf1, stronger effect = lower value 1.01 | locus YJL129C, strain trk1, stronger effect = lower value 1.04 | locus YJL134W, strain LCB3, stronger effect = lower value 1.01 | locus YJL154C, strain vps35, stronger effect = lower value 1.02 | locus YJL164C, strain tpk1, stronger effect = lower value 1.01 | locus YJL166W, strain qcr8, stronger effect = lower value 1 | locus YJL168C, strain set2, stronger effect = lower value 1.01 | locus YJL187C, strain SWE1 (second series), stronger effect = lower value 1.01 | locus YJL187C, strain SWE1, stronger effect = lower value 1.03 | locus YJR043C, strain POL32, stronger effect = lower value 0.999 | locus YJR066W, strain TOR1, stronger effect = lower value 0.909
